Cycloheximide cs: affects cycloheximide protein synthesis inhibition readout, counter-screen; actives 12% (n = 300,000); max response, %; cell reporter, cycloheximide protein synthesis inhibition counterscreen; in the data active means max response mostly above about 13%, no sharp cut-off; inactive means mostly below about 14%; further: read at 38.3 µM for the half of the compounds with a filed dose; 0% is about no effect
LmPK inhibitor: blocks Leishmania mexicana pyruvate kinase activity. purified LmPK, Kinase-Glo ATP luminescence, 1 h. actives 0.37% (n = 290,000). Potency, µM (doses to about 57.5 µM), for the others: top-dose activity change, negative = inhibition, actives largely listed as inhibitors. Q27686; further: potency means the concentration at half of the fitted maximal effect; on the % scale 0 is the no-effect control and ±100 the full control effect
Target sequence (Q27686 whole entry, looked up): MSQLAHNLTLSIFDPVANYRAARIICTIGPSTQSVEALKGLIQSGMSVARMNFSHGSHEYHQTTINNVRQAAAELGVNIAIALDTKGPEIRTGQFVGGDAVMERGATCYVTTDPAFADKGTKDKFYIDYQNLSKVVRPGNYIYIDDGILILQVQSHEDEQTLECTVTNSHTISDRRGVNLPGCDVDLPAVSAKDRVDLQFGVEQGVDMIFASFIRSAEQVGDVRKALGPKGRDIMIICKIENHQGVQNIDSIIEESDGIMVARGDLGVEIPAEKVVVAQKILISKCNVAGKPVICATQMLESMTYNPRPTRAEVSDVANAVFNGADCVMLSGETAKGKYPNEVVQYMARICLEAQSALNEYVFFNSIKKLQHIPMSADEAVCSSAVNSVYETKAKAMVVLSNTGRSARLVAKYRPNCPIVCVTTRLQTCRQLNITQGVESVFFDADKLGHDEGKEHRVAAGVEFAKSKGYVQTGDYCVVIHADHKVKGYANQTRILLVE
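Purified LmPK (0.1 nM) with 0.5 mM PEP and 0.1 mM ADP in imidazole buffer pH 7.2 with MgCl2/KCl, 1 h at room temperature. ATP formed was read by luciferase luminescence and normalized to no-enzyme and uninhibited controls.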
Pf growth 96h: P. falciparum growth inhibition at 96 hours. P. falciparum luciferase reporter growth, 96 h. Potency, µM (series often up to 28.7 µM), for inactives: at the highest dose activity change, negative = inhibition, most hits filed as inhibitors. actives 6.9% (n = 320,000); further: potency means the concentration at half of the fitted maximal effect; on the % scale 0 is the no-effect control and ±100 the full control effect
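Plates of compound plus infected erythrocytes (2% hematocrit, 0.05% parasitemia final) incubate 96 hours, 37 C, 5% CO2. Detection reagent added; reduced luminescence from the parasites' luciferase reporter flags inhibition.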
Shiga inhibitor: blocks Shiga toxin action in Vero cells; Vero cells, Shiga toxin protein synthesis inhibition reporter; inhibition, % at 38.7 µM; actives 9.2% (n = 290,000); AID 2315; in the data active means inhibition mostly above about 28%, no sharp cut-off; inactive means mostly below about 43%; further: 0% is about no effect
Pf growth 48h: P. falciparum growth inhibition at 48 hours (one generation) | P. falciparum luciferase growth in erythrocytes, 48 h | Potency, µM (titrated, usually from 28.7 µM), for the others: top-dose activity change, negative = inhibition, most hits filed as inhibitors | actives 5.9% (n = 310,000) | AID 504832; further: potency means the concentration at half of the fitted maximal effect; on the % scale 0 is the no-effect control and ±100 the full control effect
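Cell-based growth assay: transgenic P. falciparum expressing firefly luciferase, cultured in red cells within RPMI 1640 containing 0.5% w/v Albumax, 24 mM bicarbonate and gentamycin. A drop in luciferase activity indicates inhibition.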
Starred values were filed as active, the others as inactive; ? = inconclusive; / = no result shown; [ ] = remark or other dose. Shown are actives, neighbours in structure and some others; about 22% of the full set was active somewhere. Unless noted, the call rests on the fitted dose curve; in most records, active means well fitted inhibition curve with a large enough effect; inconclusive means small, poorly fitted or top-dose-only effect, or another doubt; inactive means no such curve, though single readings can be large or run the other way.

SMILES | Cycloheximide cs | LmPK inhibitor | Pf growth 96h | Shiga inhibitor | Pf growth 48h
O=C(CCc1ccc(Oc2cc([N+](=O)[O-])cc([N+](=O)[O-])c2)cc1)N1CCCCCC1 | 5 | 1% | ? | 23 | 7.4µM*
COc1cccc(C(=O)/C=C/c2ccc(SC)cc2)c1 | 49* | ? | -29% | 80* | -2%
CSCC[C@H](NC(=O)c1ccc(Cl)c(S(=O)(=O)N2CCCC2)c1)c1nc2ccccc2[nH]1 | -1 | 11% | 10µM* | 16 | 12µM*
COCCNC(=S)N1CCN(c2ccc(Cl)cc2)CC1 | -3 | 1% | ? | -3 | 6%
COc1ccccc1OCCCC(=O)Nc1ccc(N2CCOCC2)cc1 | 13* | 1% | -10%[5.75 µM] | 10 | 10%[5.75 µM]
COc1ccc2nc(SCCC(=O)O)cc(C)c2c1 | -1 | -2% | -14% | 22 | 22%
O=C(Nc1ccc(CN2CCCCC2)cc1)c1cccc(F)c1 | 31* | 2% | 13%[5.75 µM] | 39* | 9%
Clc1ccc(-n2c(SC/C=C/c3ccccc3)nnc2-c2cccnc2)cc1 | -4 | 6% | / | -12 | 12µM*
Cc1ccc(S(=O)(=O)Cn2nnnc2C(CC(C)C)N2CCN(C(=O)c3ccco3)CC2)cc1 (stereo not drawn) | -6 | 2% | 1.7µM* | -14 | 12µM*
CCOC(=O)c1c(-c2ccc(F)cc2)csc1NC(=O)CN1C(=O)NC2(CCCCC2C)C1=O (stereo not drawn) | -1 | 3% | 9.3µM* | 2 | 10µM*
CC1(C)CC(NC(=O)COc2ccc3ccc(=O)oc3c2)CC(C)(C)N1 | 7 | 0% | 0% | -4 | 17%
Cc1cccc(N2C(=O)C(O)=C(C(=O)c3cccs3)C2c2ccc(Cl)cc2)n1 (stereo not drawn) | -1 | 3% | 31% | 0 | 8%
O=C(c1ccccc1)N1CCN(c2ncnc3c2cnn3-c2ccccc2)CC1 | 14 | 2% | -26% | 17 | ?
CCOC(=O)C1=C(C)Nc2ccccc2N=C1NC(=O)c1cc(C)on1 | / | / | 1% | / | ?
COc1cccc(NC(=O)CN(c2cccc(OC)c2)S(C)(=O)=O)c1 | -1 | 0% | -22% | -9 | 0%
O=C(OCCc1cc2ccccc2c(=O)o1)c1ccco1 | / | / | -7% | / | 22%
c1ccc(-c2nc(N3CCCCCC3)c3ccccc3n2)nc1 | -2 | 2% | / | -5 | 0.83µM*
CCOC(=O)[C@@H]1[C@H]2COc3ccc(Br)cc3[C@H]2N2C(=O)N(c3ccc(F)cc3)C(=O)[C@]12C | -2 | -2% | ? | 1 | ?
COc1ccc(/C=N/Nc2cc(C)nc(-n3nc(C)cc3C)n2)c(OC)c1 | -1 | 1% | 0.33µM* | 1 | 1.5µM*
Cc1ccc2oc(-c3ccccc3)c(C(=O)O)c(=O)c2c1 | 44* | -4% | 92% | 80* | 147%
CS(=O)(=O)N1CC(C(=O)O)Oc2ccc(CC(=O)O)cc21 (stereo not drawn) | 1 | 7% | 118% | -6 | 23%
Cc1ccc2cc(CN(C(=O)c3ccncc3)C(C)C)c(=O)[nH]c2c1 | -4 | -2% | 8.3µM* | 27 | ?
COc1ccc(N2C(=O)c3cccc4cccc(c34)C2=O)cc1 | -3 | -2% | ? | -6 | -13%
COC(=O)Cc1ccc(NC(=O)c2ccc(Br)o2)cc1 | 35* | ? | 0% | 71* | 99%
CCc1noc(C)c1C(=O)N1CCC(CCC(=O)Nc2cccc(C)c2)CC1 | 5 | -6% | -23% | 5 | -21%
SMILES | Cycloheximide cs | LmPK inhibitor | Pf growth 96h | Shiga inhibitor | Pf growth 48h
COc1ccc2cnn(CCOc3cc(C)ccc3C(C)C)c(=O)c2c1OC | -2 | 3% | 10µM* | 20 | ?
NC(=O)c1ccc(OCC(F)(F)C(F)(F)C(F)(F)C(F)(F)C(F)(F)C(F)F)cc1 | -3 | 5% | 12µM* | -17 | 7%
CC(C)OP(=O)(Nc1cccc2ccccc12)OC(C)C | -2 | -4% | ? | -14 | ?
O=C(CSc1nc2sc3c(c2c(=O)n1-c1ccccc1)CCCC3)NCc1ccco1 | -3 | 0% | ? | -12 | -6%
Cc1ccc(Nc2nnc(SCC(=O)NCc3ccco3)s2)cc1 | 17 | 1% | ? | 46 | 5.9µM*
COc1ccc(/C=C/c2c(-c3ccc(OC)cc3)sc3ccc(N4CCOCC4)cc23)cc1 | -3 | -1% | ? | 3 | ?
CCOC(=O)c1cnc(-n2nc(C)cc2C)nc1N(C)C | 18* | -12% | / | 48* | ?
CC1C(C(=O)Nc2ccccc2)CCCC1(C)C(=O)O (stereo not drawn) | -2 | -6% | 12% | 14 | 0%
O=C(Nc1ccc2c(c1)OCO2)c1cc(-c2ccncc2)nc2ccccc12 | 19* | -13% | ? | 21 | ?
CCOC(=O)CNC(=O)Cn1cnc2c(nnn2-c2ccc(OC)cc2)c1=O | 1 | -2% | 40% | 5 | -19%
CC(C)(C)C(=O)Nc1sc2c(c1-c1nc3ccccc3[nH]1)CCCC2 | 12 | 3% | ? | 16 | 9.3µM*
COc1ccccc1/C=C/C(=O)NCC(=O)N/N=C/c1ccc(C)o1 | -4 | 2% | -18% | 35 | 11%
Cc1csc(NC(=O)c2ccc(C)c(S(=O)(=O)N3CCCCC3)c2)n1 | 2 | -1% | 4.1µM* | 3 | 3.3µM*
Cc1ccc(COc2coc(CO)cc2=O)cc1 | 38* | 1% | 73% | 37 | 97%
COC(=O)c1ccc(CNC(=O)COC(=O)Cc2ccsc2)cc1 | 11 | 1% | 10% | 10 | -6%
COc1ccc(NC(=O)CSc2nnc(Cn3cnc([N+](=O)[O-])n3)n2C)cc1 | -4 | -3% | 16% | -8 | 11%
Cc1ccc(N2C(=O)c3ccccc3NC2c2ccccc2O)cc1 (stereo not drawn) | 36* | -4% | 17% | 79* | /
COc1ccc(-c2nc(C#N)c(NCCCn3ccnc3)o2)cc1OC | 1 | 0% | / | -7 | ?
COc1ccc(CNC(=O)COC(=O)C2CCC(C(C)(C)C)CC2)cc1 (stereo not drawn) | -4 | 0% | -1% | 5 | 15%
Cc1nn(CC(=O)NCc2ccc(OC(C)C)cc2)c(=O)c2cc(-c3ccccc3)nn12 | 8 | -2% | 1% | -3 | 33%
COc1ccc(/C(=N/O)C(C)(C)NO)cc1 | 1 | 15% | 8.3µM* | 3 | /
O=C(COC(=O)Cc1ccc(Br)cc1)NC1CCCCCC1 | 8 | 1% | 28% | 32 | 111%
O=C(/C=C/NCc1cccnc1)c1ccc(-c2ccccc2)cc1 | 33* | -5% | 0% | 91* | 22%
Nn1c(SCc2nc3ccccc3[nH]2)nnc1-c1cccnc1 | 0 | -2% | / | 9 | 14%
COCCn1nnnc1C(CC(C)C)N1CCN(C(=O)c2ccco2)CC1 (stereo not drawn) | -6 | 0% | 14% | -10 | 6%
CS(=O)(=O)c1ccc2nc(NC(=O)c3ccco3)sc2c1 | 36* | ? | 143% | 40* | 99%
COc1ccc(-c2noc3c2-c2nc(-c4ccc(Cl)cc4)sc2CC3)cc1 | 7 | 0% | ? | 9 | ?
Oc1[nH]c2ccccc2c1N=Nc1ccccc1 | 44* | -11% | 165% | 104* | 113%
O=C(Cc1ccc(Cl)cc1)NCC(=O)N1CCCC1 | -3 | 2% | 3% | -5 | 18%

Assay outcomes: PubChem BioAssay, National Center for Advancing Translational Sciences (NCATS)
